Data: PubChem BioAssay AID504321 (NMMLSC, 2011)
Activity calls are given as the source filed them.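 How the source made its calls: active means GFP response vs DMSO above 150% with enough events counted; inconclusive means fewer than 70 events counted for a yeast strain; inactive means the rest.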

experiment: MEP2-GFP expression modulation in yeast, confirmation, flow cytometry, third cherry pick, S. cerevisiae (AID 504321);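 further: median per-cell GFP fluorescence by flow cytometry across all yeast cells; ratio of sample to DMSO median GFP so 100% equals the DMSO level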; conditions: S. cerevisiae MEP2-GFP strain, 3 h, at 10 µM, stronger effect = higher value

GFP response vs DMSO, active:
CC1=CN2C(=N)/C(=C/c3ccc([N+](=O)[O-])o3)C(=O)N=C2S1 5270%, Oc1c(Cl)cc(Cl)c2cccnc12 181%, Oc1c(I)cc(Cl)c2cccnc12 181%

GFP response vs DMSO, inactive:
COc1ccc(OC)c2c(=O)cc(C(=O)O)[nH]c12 105%, O=C(N/N=C/c1ccccc1)c1cccc2ccccc12 103%, COc1cccc(NC(=O)CC(C)=O)c1 108%, CC1=NNC(=O)/C1=C\c1cn(-c2ccccc2)nc1-c1ccc(F)cc1 131%, COc1ccccc1-c1cc(C(F)(F)F)nc(S(=O)(=O)CCCC(=O)O)n1 110%, CCC(C)Nc1nc(N)c([N+](=O)[O-])c(Nc2ccccc2OC)n1 (stereo not drawn) 114%, CC(=O)Nc1ccc(-c2nc3cc(Cl)ccc3o2)cc1 108%, COc1ccccc1Nc1nc(NCCO)nc(N)c1[N+](=O)[O-] 105%, CC(=O)NC(C)c1cc(Cl)c2cccnc2c1O (stereo not drawn) 99%, Cc1nc(Nc2ccc(Cl)cc2)c(C#N)c(=O)[nH]1 108%, C/C(=C\C(=O)c1ccc(C)cc1)Nc1cccc(O)c1 108%, CN(C)CCCNc1cc(O)c2ncccc2c1 118%, Cc1ccc(NC(=O)O/N=C2\CCCCC2c2ccc([N+](=O)[O-])cc2[N+](=O)[O-])cc1 (stereo not drawn) 105%, O=C(Nc1ccc(-c2nc3ccccc3o2)cc1)c1cccnc1 103%, CSc1nc(Nc2ccc(Cl)cc2)c(C#N)c(=O)[nH]1 108%
